Assay outcomes as filed in PubChem BioAssay.
Most compounds without a hit are left out; they make up all but 6.5% or so of the library.
FMDV inh – High Throughput Screening for Foot and Mouth Disease Virus Antivirals. FMDV antiviral cell-based qHTS. Potency, µM (highest dose often 57.9 µM), inactives show at the top dose activity change, negative = inhibition, usual class: inhibitors. 410,000 compounds, 1.2% hits. AID 1159524, 2015; calls by dose curve; tested in HEK293T cells; note: read-out not given here; potency is the fitted concentration of half-maximal effect; nearly all actives have a fitted effect of over 45% in size
VACV Venus inh – qHTS for Stage-Specific Inhibitors of Vaccinia Orthopoxvirus: Venus Reporter Primary qHTS. Vaccinia virus Venus reporter expression, fluorescence. Potency, µM (doses to about 36.5 µM), without a hit: top-dose activity change, negative = inhibition, most hits filed as inhibitors. 330,000 compounds, 0.46% hits. AID 720580, 2013; calls by dose curve; tested in A549 cells; note: potency is the fitted concentration of half-maximal effect; nearly all actives have a fitted effect of over 30% in size
LASV entry inh – qHTS for Inhibitors of binding or entry into cells for Lassa Virus; Lassa virus pseudotype entry inhibition, cell reporter; 300,000 compounds, 1.2% hits; Potency, µM (titrated, usually from 37.9 µM), for the others: at the top dose activity change, negative = inhibition, usual class: inhibitors; calls by dose curve; tested in HEK293 cells; note: potency is the fitted concentration of half-maximal effect; nearly all actives have a fitted effect of over 50% in size
HCMV inh – qHTS Assay for inhibitors of the human cytomegalovirus (HCMV); HFF cells, HCMV-luciferase reporter, 72 h; stronger effect = lower value; activity change, negative = inhibition, % at 57.5 µM; 410,000 compounds, 4.5% hits; in the data active = activity change below about -60%; inconclusive = no clear call, values can overlap the other calls; inactive = above about -39%
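Steps: HFFs plated, 16 h 37C; compounds added; HCMV-luciferase added to MOI 1 PFU/cell; 72 h 37C; OneGlo reagent, 5 min room temperature; luminescence read, normalized to controls.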
MARV entry inh – qHTS for inhibitors of binding or entry into cells for Marburg Virus; Marburg virus pseudotyped entry inhibition, cell reporter; Potency, µM (highest dose often 37.8 µM), without a hit: top-dose activity change, negative = inhibition, actives largely listed as inhibitors; AID 540276, 2011; 300,000 compounds, 1.8% hits; calls by dose curve; tested in HEK293 cells; note: potency is the fitted concentration of half-maximal effect
Vaccinia mCherry – qHTS for Stage-Specific Inhibitors of Vaccinia Orthopoxvirus: mCherry Reporter Primary qHTS. Potency, µM (highest dose often 36.5 µM), inactives show at the top dose activity change, negative = inhibition, most hits filed as inhibitors. 310,000 compounds, 0.63% hits. Vaccinia virus mCherry reporter infection, fluorescence; calls by dose curve; tested in A549 cells; note: potency is the fitted concentration of half-maximal effect; nearly all actives have a fitted effect of over 35% in size
The depositor's hits bear a star; i = inactive; ? = inconclusive; nt = no result shown; + = active, no number; ! = a repeat was not active; [ ] = remark or other dose. % is set by controls: 0 for no effect and ±100 for the full control effect.

SMILES	FMDV inh	VACV Venus inh	LASV entry inh	HCMV inh	MARV entry inh	Vaccinia mCherry
O=C(OC[C@H]1O[C@@H](OC(=O)c2cc(O)c(O)c(OC(=O)c3cc(O)c(O)c(O)c3)c2)[C@H](OC(=O)c2cc(O)c(O)c(OC(=O)c3cc(O)c(O)c(O)c3)c2)[C@@H](OC(=O)c2cc(O)c(O)c(OC(=O)c3cc(O)c(O)c(O)c3)c2)[C@@H]1OC(=O)c1cc(O)c(O)c(OC(=O)c2cc(O)c(O)c(O)c2)c1)c1cc(O)c(O)c(OC(=O)c2cc(O)c(O)c(O)c2)c1	-11.7%	10µM*	nt	nt	nt	5.62µM*
N#CCCCSc1nnnn1-c1cc(C(F)(F)F)cc(C(F)(F)F)c1	nt	nt	nt	nt	1.8%[14.2 µM]	nt
CN1CN(c2ccccc2)C2(CCN(CCCSc3ccccc3NC(=O)/C=C/c3ccccc3)CC2)C1=O	0.0%	32.8%	?	-66.2*	?	?
COc1ccc(S(=O)(=O)N2c3ccccc3OCC2c2ccccc2)cc1 (stereo unspecified)	12.6µM*	nt	-22.7%	?	?	nt
COc1cccc(CNC(=O)CN2C(=O)CSc3ccc(S(=O)(=O)N(C)C)cc32)c1	-17.3%	2.1%	?	-4.4	nt	-12.4%
COc1cc(C(=O)NC2CCCCC2)ccc1OC1CCN(C(C)=O)CC1	2.1%	-10.0%	-13.1%[46.1 µM]	36.5	0.7%[46.1 µM]	-14.1%
O=C1C[C@@H](c2ccccc2)[C@H](c2ccc(Br)cc2)O1	nt	nt	nt	nt	-17.0%[14.2 µM]	nt
O=C(CN1CCN(c2cccc(Cl)c2)CC1)NCc1ccccc1	-15.0%	nt	nt	25.9	nt	nt
CN(c1ccccc1)S(=O)(=O)c1ccc(NC(=O)c2ccco2)cc1	0.4%	-10.5%	?	-29.9	?	0.1%
CCCCNC(=O)C1CCN(Cc2ccc(OCc3ccccc3)cc2)CC1	12.4%	-20.2%	?	-16.0	?	nt
CN(C)S(=O)(=O)c1cccc(NC(=O)CSc2nc3c(cc2C#N)C(=O)CC(C)(C)C3)c1	20µM*	?	?	-79.8*	?	?
Cc1ccccc1NC(=O)COC(=O)c1ccc(S(C)(=O)=O)c([N+](=O)[O-])c1	31.6µM*	-26.4%	20.6µM*	-93.5*	9.2µM*	-0.5%
COc1ccc(C2=NN(C(=O)CCC(=O)O)C(c3ccc(OC)c(OC)c3)C2)cc1 (stereo unspecified)	-11.9%	-8.0%	16.6%	-102.5*	6.1%	-4.7%
Cc1ccc(S(=O)(=O)N2CCN(c3nc(-c4cccs4)nc4ccccc34)CC2)c(C)c1	nt	-5.2%	nt	nt	nt	-11.9%
CCOC(=O)c1c(NC(=O)CCl)sc(CN(C)C)c1-c1ccccc1	35.5µM*	-8.7%	-22.3%	-6.2	?	-13.2%
COC(=O)CC(NC1CCN(c2nc(C)c3cc4c(cc3n2)CCC4)CC1)C(=O)OC (stereo unspecified)	-2.1%	4.2%	nt	nt	nt	-10.0%
COc1ccc(S(=O)(=O)N2CCC(Oc3ccc(-n4cnnn4)cc3)CC2)cc1OC	-28.8%	-21.9%	-2.0%[46.1 µM]	-63.6*	-17.9%[46.1 µM]	-15.7%
C/C(=N\Nc1nncc2ccccc12)c1ccc(O)cc1	-16.7%	-2.2%	?	15.2	?	?
COc1ccc(/C=C2\SC(=S)N(CCC(=O)Nc3ccccc3C(=O)O)C2=O)cc1	-9.9%	-2.6%	-10.6%[46.1 µM]	-28.2	5.1%[46.1 µM]	-8.0%
Cc1ccc2nc(N/N=C/c3ccccc3C#N)nc(-c3ccccc3)c2c1	-18.5%	-10.7%	?	?	12.6µM*	-26.2%
CCCCN(c1ccccc1)c1ncnc(N)c1[N+](=O)[O-]	-18.8%	nt	10.6%	-102.3*	-13.9%	nt
Cc1ccc(SC[C@H](Cc2ccccc2)N2CC[C@@H](C(C)(C)C)CCC2=O)cc1	nt	-8.1%	nt	nt	nt	i
O=c1[nH]c(Nc2ccc3c(c2)OCCO3)nnc1Cc1ccccc1	-6.4%	0.9%	-17.6%	-73.2*	21.8%[46.1 µM]	-9.3%
Cc1ccc(OCCCCNC2CCCCC2)c(C)c1	?	nt	?	-36.9	7.3µM*	nt
NS(=O)(=O)c1ccc(Nc2nc(-c3ccc(O)cc3O)cs2)cc1	?	-14.7%	-22.8%	-91.0*	?	i
SMILES	FMDV inh	VACV Venus inh	LASV entry inh	HCMV inh	MARV entry inh	Vaccinia mCherry
CC(C)COc1ccc(C(=O)NC(CC(C)C)C(=O)O)cc1 (stereo unspecified)	15.5%	1.4%	4.1%	-5.6	26.8%	-8.2%
COCCN(C(=O)CSc1nnc2cc(C)c3ccccc3n12)c1c(N)n(Cc2ccccc2)c(=O)[nH]c1=O	-17.9%	2.7%	?	-93.7*	?	-6.8%
O=[N+]([O-])c1ccc2c(c1)-c1ccccc1C2=NO	-5.1%	-19.5%	9.5%	-69.7*	?	-15.4%
Cc1ccccc1-c1cc(C(=O)Nc2sc(C(=O)OC(C)C)c(C)c2C#N)c2ccccc2n1	?	nt	?	-101.0*	11.6µM*	nt
O=C(CCl)Nc1ccccc1Sc1ccc(Cl)cc1	31.6µM*	nt	?	-103.1*	23.1µM*	nt
O=C(Cc1ccccc1)N/N=C/c1ccc([N+](=O)[O-])s1	?	?	?	-29.3	?	nt
O=C(NNC(=O)c1ccc2ccccc2n1)c1ccc(O)cc1	-7.4%	nt	nt	?	nt	nt
Cc1cc(Nc2cccc(C(F)(F)F)c2)nc2ccc(NC(=O)c3cccc(Cl)c3)cc12	?	-22.3%	-26.8%[46.1 µM]	-103.9*	nt	-21.5%
Cc1ccc(-c2nnc(SCC(=O)N/N=C/c3ccccc3C(=O)O)n2-c2ccccc2)cc1	nt	nt	nt	14.5	nt	nt
COC(=O)c1ccc(COc2ccccc2/C=C(\C#N)C(=O)Nc2c(C)cccc2C)cc1	11.2µM*	-27.4%	?	-25.2	11.2µM*	-10.1%
NCCS	1.7%	-11.2%	-5.7%	5.4	11.2µM*!	-14.8%
COC(=O)[C@H](C)NS(=O)(=O)C1CC1	nt	-13.8%	nt	nt	nt	i
Cc1ccccc1-n1c(SCC(N)=O)nc2sc(-c3ccccc3)cc2c1=O	-17.8%	?	0.1%	21.2	-5.6%	nt
CN(C)c1ccc(-c2ccc3ncnc(N(C)Cc4ccco4)c3c2)cc1	-16.2%	nt	nt	nt	nt	nt
N#Cc1ccc(-c2cccs2)nc1SCc1ccc(Cl)cc1Cl	-11.1%	-6.9%	?	6.8	2.1%[46.1 µM]	-8.1%
COc1ccccc1CN1CC2(CCN(C(=O)c3ccncc3)CC2)C1	-17.7%	nt	nt	nt	nt	nt
CCOc1ccc(-c2cc(C(=O)Nc3ccc(C)c(NS(C)(=O)=O)c3)[nH]n2)c(C)c1	?	?	nt	-91.1*	nt	11.2µM*
COc1ccc(-c2cc(C#N)nc(Oc3ccc(Cl)cc3)n2)cc1	-26.9%	8.4%	?	-33.3	?	-8.3%
Cc1nc(-c2ccc(C)c(S(=O)(=O)N3CCC(C(=O)Nc4ccc(Cl)cc4)CC3)c2)no1	-24.1%	?	?	-74.8*	nt	-22.2%
Cc1ccnc(NC(c2cccc(O)c2)c2ccc3ccc(C)nc3c2O)c1 (stereo unspecified)	-17.0%	-7.0%	-8.6%[46.1 µM]	8.5	2.9%[46.1 µM]	-15.4%
